Measurements taken from PubChem BioAssay AID1159580 (chemical genetic matrix, 2015).
Where “and” joins values, the source holds several entries; their conditions need not be identical. Equal entries are not always repeated. The whole screen tested about 5,500 compounds, of which about 2,000 (36%) were called active. About 18% were inconclusive and are not listed. No stated cut-off is given here; in the data, active means normalized growth mostly below about 0.91 (no sharp cut-off); inconclusive means no clear call, values can overlap the other calls; inactive means mostly above about 0.92. Some of the results follow.

Assay: chemical genetic growth profiling, strain panel (AID 1159580);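 further: tested at 20 µM; growth read once vehicle control cultures reached saturation at 30 °C; 1 = growth at the plate median or of vehicle wells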
Settings: S. cerevisiae deletion strains, growth OD

Measured: normalized growth

CC1=C2CCC3C(CC[C@]4(C)C(=O)CCC34)[C@@]2(C)CCC1=O (some centres not stated)
active: locus YAL021C, strain ccr4, stronger effect = lower value 0.899 | locus YBR021W, strain FUR4, stronger effect = lower value 0.798 | locus YDL192W, strain arf1, stronger effect = lower value 0.916 | locus YDR137W, strain rgp1, stronger effect = lower value 0.693 | locus YDR195W, strain ref2 1.15 [resistant] | locus YDR392W, strain spt3, stronger effect = lower value 0.565 | locus YDR502C, strain sam2, stronger effect = lower value 0.895
inactive: locus YAL013W, strain DEP1, stronger effect = lower value 0.961 | locus YAL026C, strain drs2, stronger effect = lower value 0.978 | locus YAL030W, strain snc1, stronger effect = lower value 0.993 | locus YBL061C, strain skt5, stronger effect = lower value 0.997 | locus YBR009C, strain hhf1, stronger effect = lower value 0.956 | locus YBR023C, strain chs3, stronger effect = lower value 0.977 | locus YBR171W, strain sec66, stronger effect = lower value 0.977 | locus YBR229C, strain ROT2, stronger effect = lower value 0.981 | locus YBR231C, strain swc5, stronger effect = lower value 1.04 | locus YBR279W, strain paf1, stronger effect = lower value 0.972 | locus YCL011C, strain gbp2, stronger effect = lower value 0.968 | locus YCL016C, strain dcc1, stronger effect = lower value 0.947 | locus YCL029C, strain bik1, stronger effect = lower value 0.969 | locus YCL061C, strain MRC1, stronger effect = lower value 0.967 | locus YCL069W, strain vba3, stronger effect = lower value 0.983 | locus YCR088W, strain abp1, stronger effect = lower value 1.01 | locus YDL005C, strain med2, stronger effect = lower value 0.993 | locus YDL035C, strain GPR1, stronger effect = lower value 0.922 | locus YDL040C, strain nat1, stronger effect = lower value 0.999 | locus YDL074C, strain BRE1, stronger effect = lower value 0.915 | locus YDL101C, strain DUN1, stronger effect = lower value 0.986 | locus YDL134C, strain PPH21, stronger effect = lower value 0.981 | locus YDL185W, strain tfp1, stronger effect = lower value 0.962 | locus YDR001C, strain nth1, stronger effect = lower value 0.997 | locus YDR069C, strain doa4, stronger effect = lower value 1 | locus YDR101C, strain arx1, stronger effect = lower value 0.982 | locus YDR150W, strain NUM1, stronger effect = lower value 0.986 | locus YDR159W, strain sac3, stronger effect = lower value 0.998 | locus YDR162C, strain NBP2, stronger effect = lower value 0.842 | locus YDR297W, strain sur2, stronger effect = lower value 0.995 | locus YDR318W, strain mcm21, stronger effect = lower value 0.941 | locus YDR334W, strain swr1, stronger effect = lower value 1.01 | locus YDR335W, strain msn5, stronger effect = lower value 0.961 | locus YDR388W, stronger effect = lower value 0.946 | locus YEL003W, strain gim4, stronger effect = lower value 0.971 | locus YEL037C, strain rad23, stronger effect = lower value 0.985 | locus YEL061C, strain CIN8 (second series), stronger effect = lower value 0.992 | locus YEL061C, strain CIN8, stronger effect = lower value 0.967 | locus YER015W, strain faa2, stronger effect = lower value 0.964 | locus YER016W, strain bim1, stronger effect = lower value 0.991 | locus YER110C, stronger effect = lower value 0.957 | locus YER111C, strain swi4, stronger effect = lower value 0.989 | locus YER155C, strain BEM2 (second series), stronger effect = lower value 0.904 | locus YER155C, strain BEM2, stronger effect = lower value 0.997 | locus YER167W, strain BCK2, stronger effect = lower value 0.931 | locus YFR010W, strain ubp6, stronger effect = lower value 1.02 | locus YGL078C, strain dbp3, stronger effect = lower value 0.947 | locus YGL086W, strain mad1, stronger effect = lower value 0.936 | locus YGL167C, strain pmr1, stronger effect = lower value 0.963 | locus YGL173C, strain kem1, stronger effect = lower value 1 | locus YGL227W, strain vid30, stronger effect = lower value 1.01 | locus YGL240W, strain doc1, stronger effect = lower value 0.941 | locus YGL248W, strain PDE1, stronger effect = lower value 0.981 | locus YGL253W, strain hxk2, stronger effect = lower value 0.979 | locus YGR078C, strain PAC10, stronger effect = lower value 0.959 | locus YGR135W, strain pre9, stronger effect = lower value 0.902 | locus YGR229C, strain SMI1, stronger effect = lower value 0.962 | locus YGR252W, strain gcn5, stronger effect = lower value 0.836 | locus YHR013C, strain ard1, stronger effect = lower value 0.943 | locus YHR027C, strain rpn1, stronger effect = lower value 0.995 | locus YHR030C, strain SLT2, stronger effect = lower value 0.975 and 0.95 | locus YHR079C, strain IRE1 (second series), stronger effect = lower value 0.986 | locus YHR079C, strain IRE1, stronger effect = lower value 0.941 | locus YHR094C, strain hxt1, stronger effect = lower value 0.984 | locus YHR129C, strain ARP1, stronger effect = lower value 0.991 | locus YHR142W, strain chs7, stronger effect = lower value 0.92 | locus YHR200W, strain rpn10, stronger effect = lower value 0.955 | locus YIL066C, strain RNR3, stronger effect = lower value 0.937 | locus YIL073C, strain SPO22, stronger effect = lower value 0.861 | locus YIL125W, strain kgd1, stronger effect = lower value 0.971 | locus YIR030C, strain dcg1, stronger effect = lower value 0.971 | locus YJL092W, strain hpr5, stronger effect = lower value 0.992 | locus YJL095W, strain BCK1 (second series), stronger effect = lower value 0.992 | locus YJL095W, strain BCK1, stronger effect = lower value 0.889 and 0.943 | locus YJL115W, strain asf1, stronger effect = lower value 0.985 | locus YJL129C, strain trk1, stronger effect = lower value 0.93 | locus YJL134W, strain LCB3, stronger effect = lower value 0.983 | locus YJL154C, strain vps35, stronger effect = lower value 0.993 | locus YJL164C, strain tpk1, stronger effect = lower value 0.938 | locus YJL166W, strain qcr8, stronger effect = lower value 0.963 | locus YJL168C, strain set2, stronger effect = lower value 0.978 | locus YJL187C, strain SWE1 (second series), stronger effect = lower value 0.985 | locus YJL187C, strain SWE1, stronger effect = lower value 0.989 | locus YJR043C, strain POL32, stronger effect = lower value 0.99 | locus YJR066W, strain TOR1, stronger effect = lower value 0.852
